We go through 40 sequences from publication PMC7862700, “An all-to-all approach to the identification of sequence-specific readers for epigenetic DNA modifications on cytosine”.

Chain of ELF4 (Q99607 whole entry): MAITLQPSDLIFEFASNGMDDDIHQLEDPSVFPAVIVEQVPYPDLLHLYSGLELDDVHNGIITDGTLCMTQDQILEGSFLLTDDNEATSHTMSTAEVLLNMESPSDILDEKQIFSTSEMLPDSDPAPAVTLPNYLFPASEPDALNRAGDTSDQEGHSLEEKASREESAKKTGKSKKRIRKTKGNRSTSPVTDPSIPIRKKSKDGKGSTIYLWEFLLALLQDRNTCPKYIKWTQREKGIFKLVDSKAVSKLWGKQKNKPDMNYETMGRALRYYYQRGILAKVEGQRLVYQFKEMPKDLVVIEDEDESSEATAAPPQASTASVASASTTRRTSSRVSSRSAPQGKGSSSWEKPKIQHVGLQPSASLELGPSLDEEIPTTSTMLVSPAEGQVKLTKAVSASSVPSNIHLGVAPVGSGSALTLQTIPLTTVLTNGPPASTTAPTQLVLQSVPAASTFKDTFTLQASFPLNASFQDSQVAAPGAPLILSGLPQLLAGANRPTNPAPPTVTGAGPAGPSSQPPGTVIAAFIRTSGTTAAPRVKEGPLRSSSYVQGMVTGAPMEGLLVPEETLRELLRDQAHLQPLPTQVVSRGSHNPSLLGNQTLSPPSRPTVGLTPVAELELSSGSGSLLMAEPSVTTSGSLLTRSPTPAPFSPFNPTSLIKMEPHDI

The target of one experiment is T1, SPIC (Homo sapiens, UniProt Q8N5J4 1-248).
T1 sequence: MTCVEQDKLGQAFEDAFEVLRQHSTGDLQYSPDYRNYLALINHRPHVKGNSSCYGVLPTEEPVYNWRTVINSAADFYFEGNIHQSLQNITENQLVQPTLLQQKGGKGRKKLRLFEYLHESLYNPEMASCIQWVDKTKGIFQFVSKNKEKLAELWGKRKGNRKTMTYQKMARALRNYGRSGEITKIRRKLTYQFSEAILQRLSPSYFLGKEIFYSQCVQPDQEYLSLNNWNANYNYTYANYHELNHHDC
In words: DAPPL (digital affinity profiling via proximity ligation, sequencing); 10 mM Tris-HCl pH 7.5, 50 mM NaCl, 1 mM DTT, 4% glycerol, room temperature, 30 min; GST-TFs on glutathione beads, 16-mer random dsDNA library, 0.1% formaldehyde crosslink after washing; high values mean tight binding. The note with it: protein: recombinant; tags: N-terminal GST; dsDNA, one strand shown. A digest of the protocol: (§1)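 The binding signal reported is, for every hexamer, its read frequency for a factor over its read frequency for the tag-only sample. Reads came from pools of yeast-expressed, GST-fused human transcription factors on glutathione beads, barcoded with DNA and mixed with that sample, which were incubated with 200 nmole of a random double-stranded 16-mer DNA library in Tris/NaCl/DTT/glycerol buffer at room temperature for 30 min. After washing, the pools were crosslinked with 0.1% formaldehyde, proximity-ligated with BsaI/T4 ligase for 1 h at 37 °C, PCR-amplified and sequenced on an Illumina NextSeq500.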
As for TTCCCG, the binding signal is 1.91 fold enrichment (6-mer frequency, TF over GST control).
Still for that read-out and setting: the figure for CTTCCT is 3.47 fold enrichment (6-mer frequency, TF over GST control); for TTGAAA it is 1.15 fold enrichment (6-mer frequency, TF over GST control).
Consider TACTCT, for which the binding signal was 1.28 fold enrichment (6-mer frequency, TF over GST control).
Same read-out and setting: then TCCTCA, with 1.63 fold enrichment (6-mer frequency, TF over GST control).
On the same count and under the same terms, the figure for CCTCCC is 1.65 fold enrichment (6-mer frequency, TF over GST control).
Same read-out and setting: the figure for TGGTTT is 1.67 fold enrichment (6-mer frequency, TF over GST control); for ATGAAC it is 1.39 fold enrichment (6-mer frequency, TF over GST control); for AACCTG it is 1.04 fold enrichment (6-mer frequency, TF over GST control).
ACAGCT: the binding signal is 1.11 fold enrichment (6-mer frequency, TF over GST control).
Same read-out and setting: the figure for AAATCA is 1.18 fold enrichment (6-mer frequency, TF over GST control); for TGGACT it is 1.31 fold enrichment (6-mer frequency, TF over GST control); for TGAACT it is 1.34 fold enrichment (6-mer frequency, TF over GST control).
Still for that read-out and setting: the figure for AATCCC is 1.2 fold enrichment (6-mer frequency, TF over GST control); for TAAAGT it is 1.13 fold enrichment (6-mer frequency, TF over GST control).
Consider CCTGGA, for which the binding signal is 1.42 fold enrichment (6-mer frequency, TF over GST control).
In the case of AAACCA, the binding signal is 1.16 fold enrichment (6-mer frequency, TF over GST control).
Still for that read-out and setting: the figure for CTGTCT is 1.56 fold enrichment (6-mer frequency, TF over GST control).
Still for that read-out and setting: the figure for GCTCCA is 1.08 fold enrichment (6-mer frequency, TF over GST control); for CTTGGG it is 1.31 fold enrichment (6-mer frequency, TF over GST control); for CTCCTT it is 1.86 fold enrichment (6-mer frequency, TF over GST control).
Still for that read-out and setting: the figure for CTGTAT is 1.51 fold enrichment (6-mer frequency, TF over GST control); for ATGCTC it is 1.47 fold enrichment (6-mer frequency, TF over GST control); for CTATAT it is 1.47 fold enrichment (6-mer frequency, TF over GST control).
Take CTCCAA: the binding signal was 1.35 fold enrichment (6-mer frequency, TF over GST control).
As for CTCAAT, the binding signal is 1.17 fold enrichment (6-mer frequency, TF over GST control).
For the sequence CCTAAT, the binding signal was 1.33 fold enrichment (6-mer frequency, TF over GST control).
As to CTGGCT, the binding signal was 1.13 fold enrichment (6-mer frequency, TF over GST control).
Take TATTTG: the binding signal was 1.25 fold enrichment (6-mer frequency, TF over GST control).
Still for that read-out and setting: then CTTCGA, with 1.42 fold enrichment (6-mer frequency, TF over GST control); and ACTATG, with 1.37 fold enrichment (6-mer frequency, TF over GST control); and TAAACT, with 1.12 fold enrichment (6-mer frequency, TF over GST control).
As to ATTCAC, the binding signal is 1.1 fold enrichment (6-mer frequency, TF over GST control).
For the sequence CTACAC, the binding signal is 1.32 fold enrichment (6-mer frequency, TF over GST control).
Same read-out and setting: the figure for GTATTT is 1.66 fold enrichment (6-mer frequency, TF over GST control); for AATTTC it is 1.59 fold enrichment (6-mer frequency, TF over GST control).
Turning to TTTCAC, the binding signal is 1.17 fold enrichment (6-mer frequency, TF over GST control).
The same measure, in the same setting: then CTCGTC, with 1.37 fold enrichment (6-mer frequency, TF over GST control).
In the case of CCTTCT, the binding signal is 1.63 fold enrichment (6-mer frequency, TF over GST control).
Still for that read-out and setting: the figure for TTACGG is 1.26 fold enrichment (6-mer frequency, TF over GST control).

A further experiment has as its target ELF4 (Homo sapiens, UniProt Q99607 1-663). Described as above. The settings on record: protein: recombinant; tags: N-terminal GST; dsDNA, one strand shown. In short, it runs like this:
as §1
In the case of TTCCCG, the binding signal was 1.73 fold enrichment (6-mer frequency, TF over GST control).
On the same count and under the same terms, the figure for CTTCCT is 2.83 fold enrichment (6-mer frequency, TF over GST control); for TTGAAA it is 1.21 fold enrichment (6-mer frequency, TF over GST control); for TACTCT it is 1.42 fold enrichment (6-mer frequency, TF over GST control).
On to TCCTCA, for which the binding signal was 1.57 fold enrichment (6-mer frequency, TF over GST control).
Consider CCTCCC, for which the binding signal is 1.66 fold enrichment (6-mer frequency, TF over GST control).
TGGTTT: the binding signal was 1.54 fold enrichment (6-mer frequency, TF over GST control).
Same read-out and setting: the figure for ATGAAC is 1.36 fold enrichment (6-mer frequency, TF over GST control); for AACCTG it is 1.25 fold enrichment (6-mer frequency, TF over GST control); for ACAGCT it is 1.15 fold enrichment (6-mer frequency, TF over GST control).
The same measure, in the same setting: then AAATCA, with 1.24 fold enrichment (6-mer frequency, TF over GST control); and TGGACT, with 1.34 fold enrichment (6-mer frequency, TF over GST control).
On the same count and under the same terms, then TGAACT, with 1.23 fold enrichment (6-mer frequency, TF over GST control); and AATCCC, with 1.33 fold enrichment (6-mer frequency, TF over GST control).
On to TAAAGT, for which the binding signal is 1.13 fold enrichment (6-mer frequency, TF over GST control).
Still for that read-out and setting: the figure for CCTGGA is 1.47 fold enrichment (6-mer frequency, TF over GST control).
For AAACCA, the binding signal is 1.2 fold enrichment (6-mer frequency, TF over GST control).
The same measure, in the same setting: then CTGTCT, with 1.38 fold enrichment (6-mer frequency, TF over GST control); and GCTCCA, with 1.22 fold enrichment (6-mer frequency, TF over GST control); and CTTGGG, with 1.21 fold enrichment (6-mer frequency, TF over GST control).
Same read-out and setting: the figure for CTCCTT is 1.8 fold enrichment (6-mer frequency, TF over GST control); for CTGTAT it is 1.22 fold enrichment (6-mer frequency, TF over GST control); for ATGCTC it is 1.46 fold enrichment (6-mer frequency, TF over GST control).
Turning to CTATAT, the binding signal was 1.41 fold enrichment (6-mer frequency, TF over GST control).
In the case of CTCCAA, the binding signal is 1.38 fold enrichment (6-mer frequency, TF over GST control).
In the case of CTCAAT, the binding signal is 1.26 fold enrichment (6-mer frequency, TF over GST control).
On to CCTAAT, for which the binding signal was 1.26 fold enrichment (6-mer frequency, TF over GST control).
Regarding CTGGCT, the binding signal was 1.18 fold enrichment (6-mer frequency, TF over GST control).
On to TATTTG, for which the binding signal is 1.3 fold enrichment (6-mer frequency, TF over GST control).
CTTCGA: the binding signal was 1.4 fold enrichment (6-mer frequency, TF over GST control).
On the same count and under the same terms, the figure for ACTATG is 1.26 fold enrichment (6-mer frequency, TF over GST control).
As for TAAACT, the binding signal was 1.23 fold enrichment (6-mer frequency, TF over GST control).
Same read-out and setting: the figure for ATTCAC is 1.31 fold enrichment (6-mer frequency, TF over GST control); for CTACAC it is 1.17 fold enrichment (6-mer frequency, TF over GST control); for GTATTT it is 1.59 fold enrichment (6-mer frequency, TF over GST control).
Turning to AATTTC, the binding signal was 1.61 fold enrichment (6-mer frequency, TF over GST control).
Still for that read-out and setting: the figure for TTTCAC is 1.43 fold enrichment (6-mer frequency, TF over GST control); for CTCGTC it is 1.42 fold enrichment (6-mer frequency, TF over GST control); for CCTTCT it is 1.76 fold enrichment (6-mer frequency, TF over GST control).
Same read-out and setting: the figure for TTACGG is 1.25 fold enrichment (6-mer frequency, TF over GST control).

The target of the next experiment is T2, ELK4 (Homo sapiens, UniProt P28324-2 1-405).
T2 sequence: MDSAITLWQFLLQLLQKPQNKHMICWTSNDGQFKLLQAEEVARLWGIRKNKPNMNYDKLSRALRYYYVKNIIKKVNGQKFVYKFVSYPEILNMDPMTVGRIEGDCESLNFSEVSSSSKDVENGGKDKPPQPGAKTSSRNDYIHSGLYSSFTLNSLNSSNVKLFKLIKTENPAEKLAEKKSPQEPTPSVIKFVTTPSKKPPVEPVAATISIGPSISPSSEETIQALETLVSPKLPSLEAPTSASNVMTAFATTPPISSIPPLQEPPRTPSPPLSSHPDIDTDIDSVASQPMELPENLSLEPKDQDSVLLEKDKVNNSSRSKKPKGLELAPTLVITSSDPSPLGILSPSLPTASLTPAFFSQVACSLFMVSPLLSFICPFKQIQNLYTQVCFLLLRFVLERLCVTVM
The description is as above. The settings on record: protein: recombinant; tags: N-terminal GST; dsDNA, one strand shown. In short, it runs like this: as §1
Consider TTCCCG, for which the binding signal is 1.69 fold enrichment (6-mer frequency, TF over GST control).
Still for that read-out and setting: the figure for CTTCCT is 2.83 fold enrichment (6-mer frequency, TF over GST control).
Regarding TTGAAA, the binding signal was 1.18 fold enrichment (6-mer frequency, TF over GST control).
On the same count and under the same terms, then TACTCT, with 1.44 fold enrichment (6-mer frequency, TF over GST control); and TCCTCA, with 1.67 fold enrichment (6-mer frequency, TF over GST control).
On the same count and under the same terms, the figure for CCTCCC is 1.3 fold enrichment (6-mer frequency, TF over GST control); for TGGTTT it is 1.52 fold enrichment (6-mer frequency, TF over GST control).
Turning to ATGAAC, the binding signal was 1.31 fold enrichment (6-mer frequency, TF over GST control).
On the same count and under the same terms, the figure for AACCTG is 1.3 fold enrichment (6-mer frequency, TF over GST control); for ACAGCT it is 1.13 fold enrichment (6-mer frequency, TF over GST control).
The same measure, in the same setting: then AAATCA, with 1.23 fold enrichment (6-mer frequency, TF over GST control).
Still for that read-out and setting: the figure for TGGACT is 1.25 fold enrichment (6-mer frequency, TF over GST control); for TGAACT it is 1.22 fold enrichment (6-mer frequency, TF over GST control).
For the sequence AATCCC, the binding signal is 1.28 fold enrichment (6-mer frequency, TF over GST control).
On to TAAAGT, for which the binding signal is 1.27 fold enrichment (6-mer frequency, TF over GST control).
On the same count and under the same terms, the figure for CCTGGA is 1.38 fold enrichment (6-mer frequency, TF over GST control); for AAACCA it is 1.26 fold enrichment (6-mer frequency, TF over GST control).
Regarding CTGTCT, the binding signal was 1.46 fold enrichment (6-mer frequency, TF over GST control).
Still for that read-out and setting: then GCTCCA, with 1.24 fold enrichment (6-mer frequency, TF over GST control).
For CTTGGG, the binding signal was 1.32 fold enrichment (6-mer frequency, TF over GST control).
In the case of CTCCTT, the binding signal was 1.67 fold enrichment (6-mer frequency, TF over GST control).
As to CTGTAT, the binding signal was 1.29 fold enrichment (6-mer frequency, TF over GST control).
Same read-out and setting: then ATGCTC, with 1.32 fold enrichment (6-mer frequency, TF over GST control); and CTATAT, with 1.71 fold enrichment (6-mer frequency, TF over GST control); and CTCCAA, with 1.23 fold enrichment (6-mer frequency, TF over GST control).
The same measure, in the same setting: then CTCAAT, with 1.3 fold enrichment (6-mer frequency, TF over GST control).
On the same count and under the same terms, then CCTAAT, with 1.24 fold enrichment (6-mer frequency, TF over GST control); and CTGGCT, with 1.42 fold enrichment (6-mer frequency, TF over GST control).
In the case of TATTTG, the binding signal is 1.26 fold enrichment (6-mer frequency, TF over GST control).
On the same count and under the same terms, the figure for CTTCGA is 1.3 fold enrichment (6-mer frequency, TF over GST control).
ACTATG: the binding signal was 1.08 fold enrichment (6-mer frequency, TF over GST control).
On to TAAACT, for which the binding signal is 1.11 fold enrichment (6-mer frequency, TF over GST control).
As for ATTCAC, the binding signal is 1.35 fold enrichment (6-mer frequency, TF over GST control).
Same read-out and setting: the figure for CTACAC is 1.23 fold enrichment (6-mer frequency, TF over GST control).
Regarding GTATTT, the binding signal is 1.52 fold enrichment (6-mer frequency, TF over GST control).
The same measure, in the same setting: the figure for AATTTC is 1.6 fold enrichment (6-mer frequency, TF over GST control); for TTTCAC it is 1.52 fold enrichment (6-mer frequency, TF over GST control).
Same read-out and setting: the figure for CTCGTC is 1.57 fold enrichment (6-mer frequency, TF over GST control); for CCTTCT it is 1.68 fold enrichment (6-mer frequency, TF over GST control).
The same measure, in the same setting: then TTACGG, with 1.19 fold enrichment (6-mer frequency, TF over GST control).
